Test systems include HCT-15 colon; HT29 colon; SNB-75 CNS; SNB-19 CNS; U251 CNS; PC-3 prostate; SK-MEL-5 melanoma; LOX IMVI melanoma; SK-MEL-28 melanoma; SK-MEL-2 melanoma; EKVX NSCLC; SN12C renal; UO-31 renal; TK-10 renal; ACHN renal; CAKI-1 renal; A498 renal; CCRF-CEM leukemia; MOLT-4 leukemia; UACC-62 melanoma.
Assay in all cases: NCI-60 one-dose screen, 48 h (100 = growth as untreated, 0 = no growth, -100 = all killed)
Holding throughout (settings): 10 µM

The structures appear in SMILES notation. This is part of a sample that, as a whole, favours compounds with a hit. Of some 83,000 tested, about 20% had one in any assay.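 Values shown are percent growth following 48 h exposure of cells in 96-well plates to a single concentration of compound; below 10 was considered active.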 A number with no mark means an inactive call. Active and inactive are the calls of the source.

The values that follow come from PubChem BioAssay (NCI).

For `[2H]C([2H])([2H])Oc1ccc2ncc(C#Cc3cncc(C(=O)Nc4ccc(CN5CCN(C)CC5)c(C(F)(F)F)c4)c3)n2n1`, the growth was -87.7% (active) with HCT-15 colon; -52.8% (active) in the assay on HT29 colon; -66.4% (active) in the assay with SNB-75 CNS; -57.9% (active) in the assay on SNB-19 CNS; -31.4% (active) with U251 CNS; -61.6% (active) in the assay on PC-3 prostate. Besides, the growth in the assay on SK-MEL-5 melanoma was -96.1% (active); in the assay with LOX IMVI melanoma, -68.4% (active); in the assay with SK-MEL-28 melanoma, -83.8% (active); in the assay with SK-MEL-2 melanoma, -92.7% (active); in the assay with EKVX NSCLC it was -60% (active); with SN12C renal, -78.2% (active). For the same compound, the growth with UO-31 renal was -85.2% (active); in the assay on TK-10 renal it was -53.4% (active); with ACHN renal, -88.9% (active); in the assay with CAKI-1 renal, -78.7% (active); in the assay on A498 renal it was -50.6% (active); in the assay on CCRF-CEM leukemia, 0.607% (active). Further, the growth in the assay on MOLT-4 leukemia is -13.6% (active).
`O=S(=O)(c1ccc(Cl)cc1)c1nc(-c2ccccc2)oc1S(=O)(=O)c1ccc(Cl)cc1`: the growth in the assay with HCT-15 colon is 47.4%; in the assay with HT29 colon it was 89.7%; in the assay on SNB-75 CNS it was 76.5%; in the assay with SNB-19 CNS it was 94.9%; in the assay on U251 CNS, 79.9%; with PC-3 prostate, 103%. Further, the growth is 91.9% in the assay with SK-MEL-5 melanoma; 19.7% with LOX IMVI melanoma; 104% in the assay with SK-MEL-28 melanoma; 96.7% in the assay on SK-MEL-2 melanoma; 92.1% with EKVX NSCLC; 89.5% in the assay on SN12C renal. Also, the growth is 64.4% in the assay on UO-31 renal; 97.8% in the assay with TK-10 renal; 91.9% with ACHN renal; 85.8% in the assay on CAKI-1 renal; 122% in the assay with A498 renal; -28.1% (active) in the assay with CCRF-CEM leukemia.
`CN(C)c1nc(NCCNS(=O)(=O)c2ccc(C(=O)/C=C/c3ccccc3)cc2)nc(Nc2ccc(F)cc2)n1`: the growth was -67.2% (active) in the assay with HCT-15 colon; -59.8% (active) with HT29 colon; 87.3% with SNB-75 CNS; 41.7% with SNB-19 CNS; -56.2% (active) with U251 CNS; 16.4% with PC-3 prostate. Also, the growth in the assay with SK-MEL-5 melanoma was 30.2%; in the assay on LOX IMVI melanoma it was -100% (active); in the assay with SK-MEL-28 melanoma it was 31.4%; in the assay on SK-MEL-2 melanoma it was 81%; with EKVX NSCLC, 29.1%; in the assay with SN12C renal, -89% (active). In addition, the growth in the assay on UO-31 renal was 18.2%; in the assay on TK-10 renal it was 92.5%; with ACHN renal, 12.7%; with CAKI-1 renal, 38.1%; in the assay with A498 renal, 61.1%; in the assay with CCRF-CEM leukemia it was 14.8%. The growth with MOLT-4 leukemia is 8.21% (active).
Turning to `C=C1CCC2C3(C)COC(c4c(F)cccc4F)OC3CCC2(C)C1C/C=C1/C(=O)OCC1O` (centres undefined), the growth in the assay on HCT-15 colon is -18.7% (active); in the assay on HT29 colon, 3.23% (active); in the assay on SNB-75 CNS, 23.2%; in the assay on SNB-19 CNS, -7.73% (active); with U251 CNS it was -94.2% (active); in the assay on PC-3 prostate it was 5.05% (active). Further, the growth in the assay on SK-MEL-5 melanoma was -65.5% (active); with SK-MEL-28 melanoma, -51.2% (active); in the assay with SK-MEL-2 melanoma it was -44.7% (active); in the assay with EKVX NSCLC, 3.87% (active); with SN12C renal, -24.1% (active); with UO-31 renal, -91.6% (active). The growth was -23.2% (active) in the assay on TK-10 renal; -97.8% (active) with ACHN renal; 2.15% (active) with CAKI-1 renal; 141% with A498 renal; 13.9% with CCRF-CEM leukemia; 11.4% with MOLT-4 leukemia.
For `CC(C)(C)c1ccc(NCc2cn(-c3ccc(C(=O)O)cc3)nc2-c2ccc(C#N)cc2)cc1`, the growth in the assay on HCT-15 colon is -54.6% (active); with HT29 colon, 3.73% (active); with SNB-75 CNS it was 59.1%; in the assay on SNB-19 CNS, 24.6%; in the assay on U251 CNS, 22.8%; in the assay with PC-3 prostate it was 20.6%. The growth is 7.94% (active) with SK-MEL-5 melanoma; 23.5% in the assay with LOX IMVI melanoma; 28.1% in the assay on SK-MEL-28 melanoma; 53.1% in the assay with SK-MEL-2 melanoma; -36.7% (active) in the assay on EKVX NSCLC; 16.1% with SN12C renal. The growth was 35.7% with UO-31 renal; 86.3% with TK-10 renal; 27% in the assay on ACHN renal; 34.4% in the assay on CAKI-1 renal; 58.2% in the assay on A498 renal; 16.3% with CCRF-CEM leukemia. Also, the growth in the assay with MOLT-4 leukemia is 8.13% (active).
In the case of `Nc1nnc(-c2c[nH]c3ncccc23)c(-c2c[nH]c3ccc(Br)cc23)n1`, the growth is 56.5% in the assay with HCT-15 colon; 45.1% in the assay with HT29 colon; 28.2% in the assay with SNB-75 CNS; 40.8% in the assay with SNB-19 CNS; 37.5% in the assay on U251 CNS; 56.9% in the assay on PC-3 prostate. In addition, the growth in the assay with SK-MEL-5 melanoma was -33.5% (active); with UACC-62 melanoma, 33.8%; in the assay with SK-MEL-28 melanoma, 54%; in the assay on SK-MEL-2 melanoma it was 23.7%; in the assay with EKVX NSCLC it was 53.1%; in the assay with UO-31 renal, 35.6%. The growth in the assay on TK-10 renal is 44.9%; in the assay with ACHN renal it was 35.1%; in the assay on CAKI-1 renal, 23.1%; in the assay with A498 renal, 48.4%; in the assay with CCRF-CEM leukemia, 39.8%; in the assay on MOLT-4 leukemia, 12.7%.
Turning to `CN(CCF)c1ccc(/C=C/C(=O)c2ccc(N)cc2O)cc1`, the growth in the assay on HCT-15 colon was 49.8%; in the assay with HT29 colon, 42.8%; in the assay on SNB-75 CNS, 102%; in the assay with SNB-19 CNS, 84.1%; in the assay with U251 CNS, 70.3%; with PC-3 prostate, 86.5%. Besides, the growth in the assay on SK-MEL-5 melanoma was 68.1%; in the assay on LOX IMVI melanoma, 78.9%; in the assay on SK-MEL-28 melanoma it was 101%; in the assay with SK-MEL-2 melanoma, 93%; in the assay on EKVX NSCLC, 93.8%; in the assay on SN12C renal, 76.2%. Further, the growth is 53.2% with UO-31 renal; 100% in the assay with TK-10 renal; 79.3% with ACHN renal; 60.4% with CAKI-1 renal; 115% in the assay on A498 renal; 60.8% in the assay on CCRF-CEM leukemia. Further, the growth in the assay on MOLT-4 leukemia was 58%.
Consider `COc1cc2c3c(n(CCCNCCO)c(=O)c2cc1OC)-c1nc2c(cc1C3=O)OCO2`, for which the growth was 48.5% in the assay with HCT-15 colon; 5.98% (active) in the assay on HT29 colon; 18.8% in the assay with SNB-75 CNS; 13.7% in the assay with SNB-19 CNS; 12.4% in the assay on U251 CNS; 27.1% in the assay with PC-3 prostate. Besides, the growth was 30.4% in the assay on SK-MEL-5 melanoma; -90.8% (active) in the assay with LOX IMVI melanoma; 72.2% with SK-MEL-28 melanoma; 116% in the assay with SK-MEL-2 melanoma; 79% in the assay with EKVX NSCLC; 8.45% (active) in the assay on SN12C renal. In addition, the growth with UO-31 renal was 24.4%; in the assay with TK-10 renal, 85.5%; in the assay on ACHN renal it was 2.56% (active); with CAKI-1 renal, 7.66% (active); in the assay with A498 renal, 69.3%; in the assay on CCRF-CEM leukemia, 8.64% (active). Also, the growth in the assay on MOLT-4 leukemia is -14.4% (active).
